Reference: PubChem BioAssay AID1159580 (chemical genetic matrix, 2015)
Where “and” joins values, the source holds several entries; their conditions need not be identical. Equal entries are not always repeated. Among all 5,500 compounds or so, about 2,000 (36%) were called active. Roughly 18% stayed inconclusive and do not appear here. Cut-off read from the data, not from the text of the source: active = normalized growth mostly below about 0.91 (no sharp cut-off); inconclusive = no clear call, values can overlap the other calls; inactive = mostly above about 0.92. This is one part of the list.

Assay: chemical genetic growth profiling, strain panel (AID 1159580);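 note: tested at 20 µM; growth read once vehicle control cultures reached saturation at 30 °C; 1 = growth at the plate median or of vehicle wells; lower values mean less growth of the strain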
Conditions: growth OD

Measured: normalized growth

CN1C(=O)CCS(=O)(=O)C1c1ccc(Cl)cc1 (stereo unspecified)
inactive: S. cerevisiae deletion strains, locus YJR075W, strain HOC1, stronger effect = lower value 1.04 and 1.02 | S. cerevisiae deletion strains, locus YKL009W, strain mrt4, stronger effect = lower value 1.03 | S. cerevisiae deletion strains, locus YKL068W, stronger effect = lower value 1.01 | S. cerevisiae deletion strains, locus YKL085W, strain MDH1 (second series), stronger effect = lower value 1.01 | S. cerevisiae deletion strains, locus YKL085W, strain MDH1, stronger effect = lower value 1.01 | S. cerevisiae deletion strains, locus YKL160W, strain elf1, stronger effect = lower value 1.02 | S. cerevisiae deletion strains, locus YKL190W, strain CNB1, stronger effect = lower value 1.01 | S. cerevisiae deletion strains, locus YKR001C, strain vps1, stronger effect = lower value 1.01 | S. cerevisiae deletion strains, locus YKR026C, strain gcn3, stronger effect = lower value 0.976 | S. cerevisiae deletion strains, locus YKR091W, strain srl3, stronger effect = lower value 0.984 | S. cerevisiae deletion strains, locus YLL001W, strain dnm1, stronger effect = lower value 0.979 | S. cerevisiae deletion strains, locus YLL026W, stronger effect = lower value 0.999 | S. cerevisiae deletion strains, locus YLL041C, strain sdh2, stronger effect = lower value 0.984 | S. cerevisiae deletion strains, locus YLR027C, strain aat2, stronger effect = lower value 0.998 | S. cerevisiae deletion strains, locus YLR039C, strain RIC1, stronger effect = lower value 1.04 | S. cerevisiae deletion strains, locus YLR058C, strain SHM2, stronger effect = lower value 1.01 | S. cerevisiae deletion strains, locus YLR102C, strain apc9, stronger effect = lower value 1.01 | S. cerevisiae deletion strains, locus YLR113W, strain HOG1, stronger effect = lower value 0.99 | S. cerevisiae deletion strains, locus YLR221C, strain rsa3, stronger effect = lower value 0.978 | S. cerevisiae deletion strains, locus YLR258W, strain gsy2, stronger effect = lower value 0.988 | S. cerevisiae deletion strains, locus YLR262C, strain YPT6 (second series), stronger effect = lower value 0.987 | S. cerevisiae deletion strains, locus YLR262C, strain YPT6, stronger effect = lower value 1.06 | S. cerevisiae deletion strains, locus YLR268W, strain sec22, stronger effect = lower value 1.06 | S. cerevisiae deletion strains, locus YLR320W, strain mms22, stronger effect = lower value 0.939 | S. cerevisiae deletion strains, locus YLR330W, strain CHS5, stronger effect = lower value 1.01 | S. cerevisiae deletion strains, locus YLR342W, strain FKS1 (second series), stronger effect = lower value 1.01 | S. cerevisiae deletion strains, locus YLR342W, strain FKS1, stronger effect = lower value 1.01 | S. cerevisiae deletion strains, locus YLR357W, strain rsc2, stronger effect = lower value 0.954 | S. cerevisiae deletion strains, locus YLR370C, strain arc18, stronger effect = lower value 0.991 | S. cerevisiae deletion strains, locus YLR371W, strain rom2, stronger effect = lower value 1.02 | S. cerevisiae deletion strains, locus YLR384C, strain iki3, stronger effect = lower value 0.996 | S. cerevisiae deletion strains, locus YLR418C, strain cdc73, stronger effect = lower value 1.02 | S. cerevisiae deletion strains, locus YML016C, strain PPZ1, stronger effect = lower value 1.01 | S. cerevisiae deletion strains, locus YML032C, strain rad52, stronger effect = lower value 1.04 | S. cerevisiae deletion strains, locus YML120C, strain ndi1, stronger effect = lower value 0.948 | S. cerevisiae deletion strains, locus YML124C, strain tub3, stronger effect = lower value 1.01 | S. cerevisiae deletion strains, locus YMR058W, strain fet3, stronger effect = lower value 0.979 | S. cerevisiae deletion strains, locus YMR078C, strain ctf18, stronger effect = lower value 1.02 | S. cerevisiae deletion strains, locus YMR125W, strain sto1, stronger effect = lower value 0.982 | S. cerevisiae deletion strains, locus YMR129W, stronger effect = lower value 0.974 | S. cerevisiae deletion strains, locus YMR205C, strain PFK2, stronger effect = lower value 0.947 | S. cerevisiae deletion strains, locus YMR223W, strain ubp8, stronger effect = lower value 1 | S. cerevisiae deletion strains, locus YMR231W, strain pep5, stronger effect = lower value 0.987 | S. cerevisiae deletion strains, locus YMR263W, strain SAP30, stronger effect = lower value 1.02 and 0.996 | S. cerevisiae deletion strains, locus YMR307W, strain GAS1, stronger effect = lower value 1 and 0.99 | S. cerevisiae deletion strains, locus YNL067W, strain RPL9B, stronger effect = lower value 1.03 | S. cerevisiae deletion strains, locus YNL071W, strain lat1, stronger effect = lower value 0.979 | S. cerevisiae deletion strains, locus YNL128W, strain TEP1, stronger effect = lower value 1.03 | S. cerevisiae deletion strains, locus YNL153C, strain GIM3, stronger effect = lower value 1.02 and 0.995 | S. cerevisiae deletion strains, locus YNL175C, strain NOP13, stronger effect = lower value 1.01 | S. cerevisiae deletion strains, locus YNL183C, strain NPR1, stronger effect = lower value 0.883 | S. cerevisiae deletion strains, locus YNL197C, strain WHI3, stronger effect = lower value 1 | S. cerevisiae deletion strains, locus YNL209W, strain ssb2, stronger effect = lower value 0.984 | S. cerevisiae deletion strains, locus YNL224C, strain SQS1, stronger effect = lower value 1 | S. cerevisiae deletion strains, locus YNL233W, strain BNI4, stronger effect = lower value 1.02 | S. cerevisiae deletion strains, locus YNL248C, strain rpa49, stronger effect = lower value 1.03 | S. cerevisiae deletion strains, locus YNL250W, strain rad50, stronger effect = lower value 1.01 | S. cerevisiae deletion strains, locus YNL271C, strain bni1, stronger effect = lower value 1.02 | S. cerevisiae deletion strains, locus YNL298W, strain CLA4, stronger effect = lower value 1.02 | S. cerevisiae deletion strains, locus YNL307C, strain MCK1, stronger effect = lower value 1.01 | S. cerevisiae deletion strains, locus YNL322C, strain KRE1 (second series), stronger effect = lower value 1 | S. cerevisiae deletion strains, locus YNL322C, strain KRE1, stronger effect = lower value 1.01 | S. cerevisiae deletion strains, locus YNR049C, strain mso1, stronger effect = lower value 0.992 | S. cerevisiae deletion strains, locus YNR052C, strain pop2, stronger effect = lower value 1.02 | S. cerevisiae deletion strains, locus YOL006C, strain TOP1, stronger effect = lower value 1.1 | S. cerevisiae deletion strains, locus YOL012C, strain htz1 0.9 | S. cerevisiae deletion strains, locus YOL147C, strain pex11, stronger effect = lower value 1.01 | S. cerevisiae deletion strains, locus YOR001W, strain rrp6, stronger effect = lower value 0.94 | S. cerevisiae deletion strains, locus YOR061W, strain CKA2, stronger effect = lower value 1.01 | S. cerevisiae deletion strains, locus YOR069W, strain VPS5, stronger effect = lower value 1.01 | S. cerevisiae deletion strains, locus YOR070C, strain gyp1, stronger effect = lower value 0.993 | S. cerevisiae deletion strains, locus YOR080W, strain dia2, stronger effect = lower value 0.982 | S. cerevisiae deletion strains, locus YOR083W, strain WHI5 (second series), stronger effect = lower value 1.03 | S. cerevisiae deletion strains, locus YOR083W, strain WHI5, stronger effect = lower value 0.994 | S. cerevisiae deletion strains, locus YOR106W, strain vam3, stronger effect = lower value 1.02 | S. cerevisiae deletion strains, locus YOR136W, strain idh2, stronger effect = lower value 1.01 | S. cerevisiae deletion strains, locus YOR144C, strain elg1, stronger effect = lower value 1.01 | S. cerevisiae deletion strains, locus YOR184W, strain ser1, stronger effect = lower value 1.01 | S. cerevisiae deletion strains, locus YOR231W, strain MKK1, stronger effect = lower value 0.996 | S. cerevisiae deletion strains, locus YOR265W, strain rbl2, stronger effect = lower value 0.982 | S. cerevisiae deletion strains, locus YOR270C, strain vph1, stronger effect = lower value 0.992 | S. cerevisiae deletion strains, locus YOR290C, strain snf2, stronger effect = lower value 1.01 | S. cerevisiae deletion strains, locus YOR316C, strain cot1, stronger effect = lower value 1.01 | S. cerevisiae deletion strains, locus YPL051W, strain arl3, stronger effect = lower value 1.03 | S. cerevisiae deletion strains, locus YPL055C, strain LGE1, stronger effect = lower value 1.05 and 1.03 | S. cerevisiae deletion strains, locus YPL078C, strain atp4, stronger effect = lower value 1.01 | S. cerevisiae deletion strains, locus YPL106C, strain sse1, stronger effect = lower value 0.952 | S. cerevisiae deletion strains, locus YPL240C, strain hsp82, stronger effect = lower value 0.981 | S. cerevisiae deletion strains, locus YPL241C, strain CIN2, stronger effect = lower value 1 and 1.01 | S. cerevisiae deletion strains, locus YPL256C, strain CLN2, stronger effect = lower value 0.956 | S. cerevisiae deletion strains, locus YPR119W, strain clb2, stronger effect = lower value 1.02 | S. cerevisiae deletion strains, locus YPR141C, strain kar3, stronger effect = lower value 1.01 | S. cerevisiae deletion strains, locus YPR163C, strain tif3, stronger effect = lower value 1.02 | S. cerevisiae deletion strains, locus YPR167C, strain met16, stronger effect = lower value 1.01 | S. cerevisiae deletion strains, strain wtn01, stronger effect = lower value 1.03 | S. cerevisiae strains, strain wild type, stronger effect = lower value 1.02
